Source: PubChem (The Scripps Research Institute Molecular Screening Center)
A selection: hits, their analogues and other compounds. The true share with any hit is near 4.8%.
SMARCA2 act – activators of SMARCA2 function. AID 652017. 370,000 tested, 1% active. MG213 cells, MMTV-luciferase reporter, dexamethasone, overnight. activation, % at 9.1 µM; in the data active = activation above about 7.8%;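 also: 0% = vehicle wells and 100% = reference activator wells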
ssDAF-12 act – activates DAF-12 receptor from parasite S. stercoralis; 370,000 tested, 1% active; HEK293 ssDAF-12/GRIP1 lit1-tk-luc reporter, luminescence; % of 3 µM dafachronic acid response; activation, % at 6.8 µM;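 active = activation above the mean over all tested compounds plus 3 SD, cut at about 0.9% in these data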;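 also: 0% = DMSO-only wells and 100% = 3 µM delta7-dafachronic acid wells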
hcDAF-12 act – activators of H. contortus DAF-12 nuclear receptor. HEK293 hcDAF-12 lit1-tk-luc reporter, luminescence; 0% DMSO, 100% Δ7-dafachronic acid. activation, % at 6.8 µM. 370,000 tested, 1.4% active. AID 652067;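 active = activation above the mean of all tested compounds plus 3 SD, cut at about 5.5% in these data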;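 also: 100% = response to 3 µM Δ7-dafachronic acid high control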
hgDAF12 agonist – agonists of H. glycines DAF-12 nuclear receptor | HEK293 GAL4-hgDAF12 UAS-luciferase reporter, agonist luminescence; normalized to butyrate control | activation, % at 6.8 µM | 370,000 tested, 1.8% active;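 active = activation above a cutoff set at the mean of all screened compounds plus 3 SD, cut at about 10% in these data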;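 also: 0% = DMSO wells and 100% = sodium butyrate wells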
DAX1 inh-1 – DAX1 (NR0B1) inhibition, primary screen; HEK293T StAR-luciferase reporter, SF-1/DAX-1 repression relief; inhibition, % at 6.8 µM; 370,000 tested, 1.1% active; AID 652010;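 active = inhibition above the mean over all tested compounds plus 3 SD, cut at about 3.6% in these data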;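 also: 0% = DAX-1 cells with DMSO and 100% = cells lacking DAX-1 with DMSO; higher inhibition means more luminescence from relief of DAX-1 repression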
DAX1 inh-2 – NR0B1 (DAX1) inhibition. HEK293 Gal4-DAX1 luciferase reporter, luminescence. inhibition, % at 6.75 µM. 340,000 tested, 0.99% active;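 active = inhibition above the mean over all tested compounds plus 3 SD, cut at about 4.2% in these data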;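 also: 0% = DAX1-transfected cells with DMSO and 100% = empty-vector control cells with DMSO; inhibition shows as a rise in luminescence from relieved DAX1 repression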
Target sequence (P51843 207-470 limits assumed): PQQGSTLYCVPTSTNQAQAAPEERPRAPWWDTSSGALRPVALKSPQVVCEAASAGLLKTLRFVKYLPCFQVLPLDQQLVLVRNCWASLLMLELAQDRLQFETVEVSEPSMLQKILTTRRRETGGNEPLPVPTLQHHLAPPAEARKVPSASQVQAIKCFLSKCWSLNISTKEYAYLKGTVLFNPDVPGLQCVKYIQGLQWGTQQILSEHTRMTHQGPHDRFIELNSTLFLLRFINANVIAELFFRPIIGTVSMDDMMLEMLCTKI
DAX1 conf – NR0B1 (human) inhibition, confirmation. shares compounds with DAX1 inh-1. HEK293T StAR-promoter luciferase reporter, SF-1/DAX-1 repression. inhibition, % at 6.8 µM. 2,400 tested, 87% active. AID 652134;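 active = inhibition above the average of every tested compound plus 3 SD, cut at about 3.8% in these data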;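 also: 0% = DAX-1 cells with DMSO and 100% = no DAX-1 control cells with DMSO; active compounds raise luminescence by relieving repression of the StAR reporter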
Target sequence (P51843 whole entry, looked up): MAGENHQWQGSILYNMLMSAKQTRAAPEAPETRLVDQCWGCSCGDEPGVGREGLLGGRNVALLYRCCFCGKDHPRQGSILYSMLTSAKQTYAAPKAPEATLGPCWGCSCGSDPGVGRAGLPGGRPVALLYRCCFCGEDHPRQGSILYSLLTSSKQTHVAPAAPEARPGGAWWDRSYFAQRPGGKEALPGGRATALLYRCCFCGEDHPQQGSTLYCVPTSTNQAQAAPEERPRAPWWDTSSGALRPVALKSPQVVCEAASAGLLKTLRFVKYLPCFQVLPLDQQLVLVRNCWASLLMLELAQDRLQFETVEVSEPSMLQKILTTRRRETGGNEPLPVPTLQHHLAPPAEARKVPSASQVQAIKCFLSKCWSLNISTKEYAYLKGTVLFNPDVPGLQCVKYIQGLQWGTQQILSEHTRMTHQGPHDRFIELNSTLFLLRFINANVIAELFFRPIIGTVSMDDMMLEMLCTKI
SF1 AF2mut Luc – nonselective inhibitor or artifact in SF-1 mutant DAX1 counter-screen. shares compounds with DAX1 inh-1. HEK293 StAR-luciferase, SF-1 AF2 mutant, luminescence. inhibition, % at 6.8 µM. 2,400 tested, 78% active. AID 652136;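 active = inhibition above the mean of all tested compounds plus 3 SD, cut at about 3% in these data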;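 also: 0% = DAX-1 transfected cells with DMSO and 100% = cells without DAX-1 with DMSO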
SMARCA2 conf – SMARCA2 activation, confirmation screen; shares compounds with SMARCA2 act; MG213 cells, MMTV-luciferase with dexamethasone, luminescence, overnight; MG213 cells expressing E1A, Rb sequestered; DMSO wells 0%, reference activator 100%; activation, % at 9.1 µM; 3,500 tested, 30% active; AID 652260;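 active = activation above its plate's cutoff, the mean activation of tested wells plus 3 SD, cut at about 7.9% in these data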
GAL4-VP16 Luc – counter-screen for SMARCA2 activators: GAL4-VP16 luciferase reporter activation; 3,500 tested, 41% active; shares compounds with SMARCA2 act; HEK293 GAL4-VP16 pG5luc reporter, luciferase luminescence; scaled: DMSO wells 0%, SAHA wells 100%; activation, % at 9.1 µM;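 active = activation above the solvent-only control well mean plus 3 SD, averaged across control plates, cut at about 5.2% in these data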
LXR ag – counter-screen for hcDAF-12 agonists: agonists of human LXR-beta; shares compounds with hcDAF-12 act; HEK293 Gal4-LXR tk-luc reporter, luminescence, 24 h; normalized: DMSO 0%, positive control 100%; activation, % at 6.8 µM; 3,400 tested, under 10 active;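 active = mean percent activation of the reporter above a cutoff set as the average over tested compounds plus their standard deviation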
hcDAF12 ag – confirmation of H. contortus DAF-12 agonists; 3,400 tested, 61% active; activation, % at 6.8 µM; HEK293 hcDAF-12 lit1-tk-luc reporter, luminescence; % of Δ7-dafachronic acid response; AID 743032; shares compounds with hcDAF-12 act;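 active = mean activation across triplicate tests above the threshold derived from the earlier primary screen, cut at about 5.5% in these data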;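 also: 0% = DMSO only wells and 100% = 3 µM Δ7-dafachronic acid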
hgDAF12 ag – hgDAF-12 agonism, confirmation assay. activation, % at 6.8 µM. HEK293 GAL4-hgDAF12 luciferase reporter, agonist mode; percent of butyrate response. 3,300 tested, 80% active. shares compounds with hgDAF12 agonist;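 active = mean activation over triplicate wells above the hit cutoff derived from the earlier primary screen, cut at about 11% in these data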;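 also: 0% = DMSO low control and 100% = 2 mM sodium butyrate high control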
LXRb DAF12 ctr – LXR-beta agonism as DAF-12 counter-screen; 3,300 tested, under 10 active; shares compounds with hgDAF12 agonist; AID 743051; HEK293 Gal4-LXR luciferase reporter, 24 h; activation, % at 6.8 µM;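 active = mean activation of the triplicate above a set limit carried over from the primary screen, none filed active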
An asterisk follows results filed as active; / = not tested or not shown.

SMILES	SMARCA2 act	ssDAF-12 act	hcDAF-12 act	hgDAF12 agonist	DAX1 inh-1	DAX1 inh-2	DAX1 conf	SF1 AF2mut Luc	LXR ag	hcDAF12 ag	hgDAF12 ag	LXRb DAF12 ctr	others
O=C(CCCc1ccccn1)c1ccccc1	4	0	7.7*	18*	5.6*	1	11*	5.8*	1	3	11*	1
CCc1ccc(C(O)(C(C)C)C(CN2CCOCC2)c2ccccc2)cc1 (stereo unspecified)	-4	-2	-3	-2	-1	-1	/	/	/	/	/	/
Cc1ccc2nc(-c3ccc(NC(=O)C(C)N4C(=O)c5ccccc5C4=O)cc3)sc2c1 (stereo unspecified)	8	1	8.6*	21*	6.2*	3	8.8*	5.8*	1	5	13*	1
CC(C)c1cc(C(=O)Nc2cccc(Cl)c2)no1	3	1	7.8*	19*	4.6*	1	16*	9.3*	2	5.8*	19*	1
CCCCN1C(C)=CC(=C2C(=O)c3ccccc3C2=O)C=C1C	3	0	7.5*	22*	6.7*	1	6.1*	3	2	11*	12*	1
CC(C)Oc1cc(O)c2c(=O)c(-c3ccc(O)cc3)coc2c1	1	0	7.6*	26*	5.3*	1	11*	5.7*	1	5	20*	1
CC(=O)Nc1ccc(C(=O)COC(=O)C2CC2C)c(F)c1 (stereo unspecified)	1	1.0*	3	18*	11*	2	10*	4.6*	/	/	10	1
Cc1occc1-c1nnc(SC(C)C(=O)Nc2ccccc2F)o1 (stereo unspecified)	6	0	4	15*	10*	0	9.5*	7.1*	/	/	14*	0
O=c1c(-c2ccccc2)nc2ccccc2n1C(c1ccccn1)c1nc2ccccc2[nH]1 (stereo unspecified)	1	-1	-1	0	2	/	/	/	/	/	/	/
CC(NC(=O)c1cccnc1)C(c1cccs1)N1CCN(c2ccccc2F)CC1 (stereo unspecified)	3	-2	0	-4	0	-1	/	/	/	/	/	/
Cc1cccc(-c2noc(CSc3ccccc3)n2)c1	3	0	2	10	1	1	/	/	/	/	/	/
O=C(C1=C[C@@H](c2ccc3c(c2)OCO3)C[C@@H](OCCCCO)O1)N1CCN(Cc2ccc3c(c2)OCO3)CC1	0	-2	-1	-4	0	1	/	/	/	/	/	/
CCn1c(O)c(C=C2N=c3ccccc3=N2)sc1=S	0	0	1	-1	1	2	/	/	/	/	/	/
O=C(Nc1ccccc1O)c1ccc(NC(=O)C2CC2)cc1	2	1	9.8*	62*	42*	9.5*	46*	22*	2	7.9*	69*	1
Cc1c(C(=O)NC2CCOC2)oc2c(F)cccc12 (stereo unspecified)	7	0	5	14*	5.7*	3	6.4*	3.3*	/	/	13*	0
CC(C)C(=O)Nc1ccc(C=C2C=Cc3ccccc32)cc1	5	0.9*	3	17*	5.5*	/	8.8*	5.0*	/	/	20*	1
Cc1ccc(CSc2nnc3c(n2)OC2(Nc4ccccc4-3)C(=O)Nc3ccc(F)cc32)cc1 (stereo unspecified)	-2	-1	2	-1	0	-1	/	/	/	/	/	/
Cc1ccc(OCC(=O)Nc2ccc(S(=O)(=O)N3CCN(C)CC3)cc2)cc1	-4	-1	0	1	0	1	/	/	/	/	/	/
CCCCCC(=O)N1C[C@H](n2cc(C3CC3)nn2)[C@@H](O)C[C@@H]1c1ccc(Cl)cc1	-1	-1	-2	-1	1	0	/	/	/	/	/	/
O=C(OCC(=O)N1CCc2ccccc2C1)c1c(F)cccc1Cl	6	0	4	16*	5.6*	2	10*	7.3*	/	/	18*	1
C=CCSc1n[nH]c(-c2ccc(OCCC)cc2)n1	/	/	/	/	/	2	/	/	/	/	/	/
CC(C)NCC(O)c1ccc(O)c(O)c1 (stereo unspecified)	-3	-1	-4	1	1	2	/	/	/	/	/	/
Cc1cccc(Cc2nnc(CCC(=O)N3CCCC(CN4CCOCC4)C3)o2)c1 (stereo unspecified)	-4	-1	-1	-3	0	-1	/	/	/	/	/	/
C#CCOc1ccc(OC)cc1C(c1c(C)[nH][nH]c1=O)c1c(C)[nH][nH]c1=O	/	/	/	/	/	-1	/	/	/	/	/	/
Cc1ccc(OCc2nc(-c3cccs3)no2)c([N+](=O)[O-])c1	7.9*	1.9*	7.1*	14*	12*	0	15*	7.1*	1	7.6*	19*	1
COc1ccccc1CNC(=O)C1CCCN1S(=O)(=O)c1ccc2c(c1)C(C)(C)C(=O)N2C (stereo unspecified)	-3	-1	-1	-3	-1	/	/	/	/	/	/	/
CNC(=S)Nc1ccc2[nH]c(=O)[nH]c2c1	0	-1	-1	-1	0	0	/	/	/	/	/	/
CC(C)(C)NC(=O)NC(=O)COC(=O)CCCc1c[nH]c2ccccc12	-4	0	5	2	0	0	/	/	/	/	/	/
Cc1cc(N(C)C)ccc1N=Nc1ccc2ncccc2c1	1	1.7*	13*	15*	5.2*	5.5*	18*	7.6*	1	13*	18*	1
Cc1ccc2nc(-c3ccc(NC(=O)CSCC(=O)O)cc3)sc2c1	16*	1	7.0*	24*	4.8*	4	15*	8.8*	1	5.8*	18*	1	SMARCA2 conf=6;GAL4-VP16 Luc=20*
